The panel holds about 79,000 compounds, 15% with a hit somewhere; the sample as a whole holds those more often. Values without a mark were called inactive. Activity calls are given as the source filed them. No stated cut-off is given here; in the data, active means growth inhibition above about 70%; inactive means the rest.
assay: NCI Yeast Anticancer Drug Screen. Data for the bub3 strain (AID 167); conditions: S. cerevisiae bub3 mutant strain, at 50.0 µM, stronger effect = higher value
Summary of the method: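 Whole-cell yeast assay. The mutant strain was incubated with compounds, and growth inhibition was determined by comparison with vehicle-treated cells.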

Row | Compound | growth inhibition
1 | O=C1c2ccccc2C(=O)c2sc(Nc3cc(Cl)ccc3Cl)nc21 | 83.8% (active)
2 | OCC(c1ccccc1)c1ccccc1 | 18%
3 | CN(C)c1nc(=NCc2ccco2)ss1 | -53%
4 | C/C=C\C=N\NC(N)=S | -2.1%
5 | O=C(/C=N/O)c1c(-c2ccccc2)[nH]c(-c2ccccc2)c1-c1ccccc1 | 85.7% (active)
6 | Cc1c2ccccc2c(CO)c2cc(F)c3ccccc3c12 | 85% (active)
7 | O=C(O)Cc1cccc2c(=O)c3cccc([N+](=O)[O-])c3[nH]c12 | 45.5%
8 | Cc1ccc(SC2=C(N(C)C)C(=O)c3ccccc3C2=O)cc1 | 95.2% (active)
9 | O=C1C(Cl)=C(Cl)C(=O)c2cc(Cl)c(Cl)cc21 | 93.5% (active)
10 | CC1=C(C2CO2)C(=O)C(C)=C(C2CO2)C1=O (stereo not given) | 98.2% (active)
11 | CCc1cc(CC)c(-c2ccco2)c(COC(=O)NC)c1 | 96% (active)
12 | COC(=O)C(=O)N(c1cc(C)ccc1C)c1cc(C)ccc1C | 94.3% (active)
13 | COC1=CC(=O)c2c(O)c3c(c(O)c2C1=O)C=C(C)OC3O (stereo not given) | 85.8% (active)
14 | O=[N+]([O-])c1ccccc1NCCO | -14.2%
15 | CCCCCCCCCCCCCCCC[N+](C)(C)CC(=O)O | 99% (active)
16 | S=C(SSSSC(=S)N1CCCCC1)N1CCCCC1 | 73.5% (active)
17 | COC(O)C12OC3CO[Si](C(C)C)(C(C)C)O[Si](C(C)C)(C(C)C)OC3C1Oc1nc(=O)ccn12 (stereo not given) | 87.5% (active)
18 | O=C(O)c1ccccc1C(c1ccccc1)c1ccccc1 | 75.3% (active)
19 | OC(OC/C(I)=C(/I)COC(O)C(Cl)(Cl)Cl)C(Cl)(Cl)Cl (stereo not given) | 93.1% (active)
20 | COC(C)(C)[C@@H]1CCCN1C1=C(C)C(=O)OC1 | 46.6%

Row | Compound | growth inhibition
21 | COc1ccc(-c2nc(C)[nH]c(=O)c2Cc2c(O)ccc3ccccc23)cc1 | 4.45%
22 | C1CCC(CCNCCC2CCCCC2)CC1 | 98.5% (active)
23 | CC1=C(C)C1[N+](=O)[O-] | 65.7%
24 | COc1ccc2c(c1)OC(c1ccccc1O)CC2=O (stereo not given) | 55.5%
25 | CCN(CC)c1ccc(NC(CC(O)c2ccccc2)c2ccccc2)cc1 (stereo not given) | 21.1%
26 | COc1cc(/C=C/C(=O)c2ccc3ccccc3c2)cc(OC)c1OC | 41.9%
27 | C=CC(=C)OC | 39%
28 | O=C1OC(=O)c2ccc([N+](=O)[O-])c3cccc1c23 | 74.2% (active)
29 | CCCOC(=O)CSC#N | 97.8% (active)
30 | CCCCN(CCCC)CCCCCCNc1cc(OC)cc2cccnc12 | 99% (active)
31 | CN1C(Cl)=NS(=O)(=O)c2ccccc21 | 6.35%
32 | COc1cc(C(=O)CBr)c2ccc(Cl)cc2n1 | 70.3% (active)
33 | CCCCCCCCCCCCCCCC(=O)N(CCCN(CC)CC)C(C)CCCN(CC)CC (stereo not given) | 19.6%
34 | CC1(c2ccccc2)OC1C(=O)N(c1ccccc1)c1ccccc1 (stereo not given) | 92.7% (active)
35 | CCCCCCCNC1CCCc2cc(OC)ccc21 (stereo not given) | 69.8%
36 | Cc1ccc(S(=O)(=O)NCCSCCSCCNS(=O)(=O)c2ccc(C)cc2)cc1 | 94.6% (active)
37 | COc1ccc(C2C3CCCC(C(c4ccc(OC)cc4)N2C)C32NC(=O)NC2=O)cc1 (stereo not given) | 97.8% (active)
38 | CC(C)OC1=C(Cl)C(=O)c2c(cccc2[N+](=O)[O-])C1=O | 98.5% (active)
39 | COC(=O)c1nnn(-c2ccc(Cl)cc2Cl)c1C(=O)c1ccc(Cl)c(Cl)c1 | 95.8% (active)
40 | O=Cc1cc2c(s1)C(=O)c1sccc1C2=O | 90% (active)

Source: PubChem BioAssay (NCI)
